# Experimental data published in PubChem BioAssay.
# A number with no mark means an inactive call. The source made the active and inactive calls. Rule as the data show it, unless noted: active = inhibition above about 44%; inactive = the rest.
# Key:
# [1] = StAR promoter reporter inhibitors, counter-screen for LRH-1 inverse agonist project, cell-based, luminescence, high throughput (AID 651611; in the data active = inhibition above about 28%); settings: StAR promoter luciferase reporter counterscreen, at 3.6 µM, stronger effect = higher value
# [2] = molecular target: Nuclear receptor subfamily 5 group A member 2 (Homo sapiens) (UniProt O00482); test: LRH-1 (NR5A2) inverse agonists, retest, confirmation, cell-based, luminescence (AID 651613; in the data active = inhibition above about 42%;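 also: HEK293T cells co-transfected with LRH-1 and StAR promoter luciferase reporter; 0% = vehicle wells and 100% = parental cells lacking receptor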); settings: cell-based LRH-1 luciferase reporter, inverse agonism; at 3.6 µM; stronger effect = higher value
# Sequence of Nuclear receptor subfamily 5 group A member 2 (Homo sapiens) (O00482 whole entry, looked up): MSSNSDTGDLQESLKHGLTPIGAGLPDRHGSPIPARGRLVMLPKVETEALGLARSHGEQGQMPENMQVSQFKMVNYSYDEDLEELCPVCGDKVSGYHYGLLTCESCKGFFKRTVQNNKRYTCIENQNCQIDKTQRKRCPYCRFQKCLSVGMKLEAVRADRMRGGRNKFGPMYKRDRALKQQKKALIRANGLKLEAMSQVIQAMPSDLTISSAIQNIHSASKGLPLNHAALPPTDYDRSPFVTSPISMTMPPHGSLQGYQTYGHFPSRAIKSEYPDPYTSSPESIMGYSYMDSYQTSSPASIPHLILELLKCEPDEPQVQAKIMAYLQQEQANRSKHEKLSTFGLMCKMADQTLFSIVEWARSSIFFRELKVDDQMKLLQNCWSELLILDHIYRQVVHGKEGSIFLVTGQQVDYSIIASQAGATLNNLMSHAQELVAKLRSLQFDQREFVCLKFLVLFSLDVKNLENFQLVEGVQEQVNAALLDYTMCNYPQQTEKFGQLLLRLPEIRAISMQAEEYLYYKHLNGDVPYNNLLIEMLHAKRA
# [3] = molecular target: Steroidogenic factor 1 (Homo sapiens) (UniProt Q13285); test: SF1 (NR5A1) inverse agonists, counter-screen for LRH-1 inverse agonist project, cell-based, luminescence, high throughput (AID 651614); settings: cell-based SF1 luciferase reporter, at 3.6 µM, stronger effect = higher value;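 also: cells cotransfected with StAR promoter reporter and SF1 expression vector; 0% = vehicle on cells with receptor and 100% = vehicle on cells lacking receptor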
# Sequence of Steroidogenic factor 1 (Homo sapiens) (Q13285 whole entry, looked up, the tested form may be a part): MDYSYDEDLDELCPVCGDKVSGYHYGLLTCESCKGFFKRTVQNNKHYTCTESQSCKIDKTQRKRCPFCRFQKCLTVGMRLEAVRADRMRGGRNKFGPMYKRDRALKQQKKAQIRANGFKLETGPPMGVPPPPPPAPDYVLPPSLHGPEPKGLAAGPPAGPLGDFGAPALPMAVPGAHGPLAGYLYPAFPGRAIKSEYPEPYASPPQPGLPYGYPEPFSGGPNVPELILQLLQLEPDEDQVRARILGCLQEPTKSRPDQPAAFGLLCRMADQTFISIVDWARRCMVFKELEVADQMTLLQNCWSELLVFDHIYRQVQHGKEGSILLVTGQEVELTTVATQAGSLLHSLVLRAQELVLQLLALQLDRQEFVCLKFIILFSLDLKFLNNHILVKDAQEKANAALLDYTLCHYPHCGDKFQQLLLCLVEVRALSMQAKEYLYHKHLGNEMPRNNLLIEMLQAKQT
# [4] = VP16 transactivation reporter inhibitors, counter-screen for LRH-1 inverse agonist project, cell-based, luminescence, high throughput (AID 651615; in the data active = inhibition above about 33%); settings: Gal4-VP16 luciferase reporter cells, at 3.6 µM, stronger effect = higher value
Structure (SMILES),inhibition [1],inhibition [2],inhibition [3],inhibition [4]
CS(=O)(=O)c1ccc2nc(NC(=O)C3CC(=O)N(c4ccccc4)C3)sc2c1 (stereo not given),29.6% (active),60.4% (active),55.9% (active),11.3%
O=C(NCc1cccnc1)c1cccn2c(=O)c3sccc3nc12,17.9%,34.3%,31.3%,1.7%
COc1ccc(OCc2nnc3n2N=C(c2ccc(C)cc2)CS3)cc1,-0.29%,26.3%,28.9%,-1.91%
COc1ccc(OC)c(NS(=O)(=O)c2ccc(SC)cc2)c1,37.9% (active),55% (active),54.2% (active),14.8%
O=C1/C(=C\c2ccc(Cl)c(Cl)c2)CN(C(=O)CCN2CCOCC2)C/C1=C/c1ccc(Cl)c(Cl)c1,67.9% (active),93.2% (active),92.9% (active),79% (active)
CC(=O)C1=C(c2ccc(Br)cc2)C(=O)c2ccccc2C1=O,74.3% (active),101% (active),78.1% (active),92% (active)
COC(=O)c1ccc(NC(=O)COc2cccc(-n3cnnn3)c2)cc1,-5.38%,41.3% (active),32.5%,-9.98%
c1cncc(-c2nc(N3CCCCCC3)c3ccccc3n2)c1,20.8%,56.4% (active),62.8% (active),10.4%
COc1cccc(C(C)(O)c2nc(-c3ccc(S(C)(=O)=O)cc3)cs2)c1 (stereo not given),7.7%,58.2% (active),62.1% (active),24%
CN(C)c1ccc(C=c2c3ccccc3n3c2cc(-c2ccc(Cl)cc2)[n+]3C)cc1,5.51%,102% (active),69% (active),86.3% (active)
